# Most compounds without a hit are left out; they make up all but 1.4% or so of the library.
# GLS inhibitor = qHTS for Inhibitors of Glutaminase (GLS); Glutaminase kidney isoform, mitochondrial (Homo sapiens), O94925; GLS enzymatic activity, qHTS titration; Potency, µM (titrated, usually from 45.5 µM), hits mostly inhibitors; 0.21% of 410,000 active; AID 624170, 2012
#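 Glutamate formation by hKGA was monitored fluorometrically using coupled glutamate oxidase, HRP and Amplex Red. Substrate was added as 1 mM L-glutamine solution; incubation was 30 min at RT after an initial read.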
# TrxR1 substrate = qHTS Assay for Substrates of Mammalian Selenoprotein Thioredoxin Reductase 1 (TrxR1): qHTS; Thioredoxin reductase 1, cytoplasmic (Rattus norvegicus), O89049; purified TrxR1 substrate turnover, NADPH consumption readout; Potency, µM (doses to about 114 µM); 0.01% of 390,000 active; AID 588456, 2011; note: nearly all actives have a fitted effect of over 50% in size
#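 Rat TrxR1, dispensed at 90 nM, was prereduced with 400 uM NADPH (final) for 5 min at ~22 deg C, then incubated with compound 15 min before 400 uM selenite. A first-read NADPH fluorescence drop versus no-compound background flagged substrates.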
# TrxR1 inh = qHTS Assay for Inhibitors of Mammalian Selenoprotein Thioredoxin Reductase 1 (TrxR1): qHTS; Thioredoxin reductase 1, cytoplasmic (Rattus norvegicus), O89049; 1% of 390,000 active; recombinant rTrxR1, NADPH fluorescence consumption, selenite substrate; Potency, µM (top dose mostly 114 µM), hits mostly inhibitors; note: nearly all actives have a fitted effect of over 65% in size
#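 Rat TrxR1 (90 nM in the dispensed reagent) was pre-reduced with 400 uM NADPH for 5 min at room temperature, then incubated with compound for 15 min. After 400 uM selenite was added, NADPH fluorescence (Ex 340/Em 450 nm) was followed for 8 min.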
# IDH1 R132H inh = qHTS for Inhibitors of mutant isocitrate dehydrogenase 1 (IDH1): qHTS; Isocitrate dehydrogenase [NADP] cytoplasmic (Homo sapiens), O75874; IDH1-R132H enzyme, NADPH consumption, diaphorase/resazurin fluorescence; Potency, µM (highest dose often 76.6 µM), usual class: inhibitors; 0.093% of 390,000 active; AID 602179, 2012; note: nearly all actives have a fitted effect of over 65% in size
# Target sequence (O75874 whole entry R132H, stated change not applied): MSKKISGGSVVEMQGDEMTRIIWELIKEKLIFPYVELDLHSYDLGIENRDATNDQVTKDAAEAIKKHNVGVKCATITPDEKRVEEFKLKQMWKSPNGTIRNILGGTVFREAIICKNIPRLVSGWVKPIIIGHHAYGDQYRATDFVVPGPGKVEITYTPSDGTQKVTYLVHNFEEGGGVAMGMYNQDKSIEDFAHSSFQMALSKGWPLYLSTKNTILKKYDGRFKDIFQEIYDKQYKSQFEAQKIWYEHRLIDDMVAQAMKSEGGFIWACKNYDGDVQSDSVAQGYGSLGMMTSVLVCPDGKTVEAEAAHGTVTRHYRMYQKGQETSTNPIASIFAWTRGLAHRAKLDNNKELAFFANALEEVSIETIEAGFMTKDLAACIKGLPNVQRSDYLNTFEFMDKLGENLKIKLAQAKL
#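 IDH1-R132H (0.5 ug/mL dispensed) in pH 7.5 Tris buffer was preincubated 30 min with compound, then given a substrate mix of 0.016 mM NADPH and 2 mM alpha-KG for 80 min at room temperature; remaining NADPH was read by diaphorase/resazurin fluorescence.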
# LDHA inh = qHTS assay for inhibitors of human lactate dehydrogenase; purified LDHA, NADH/diaphorase-resazurin fluorescence; active compounds read low; activity change, % (values are at about 110 or 230 µM); L-lactate dehydrogenase A chain (Homo sapiens), P00338; 0.15% of 480,000 active; in the data active = activity change below about -30%; inconclusive = mostly about -25% to -30%
#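 Enzyme activity of human lactate dehydrogenase 5 (2 nM; 0.06 mM NADH, 0.2 mM pyruvate, 5 min, RT) is measured via a resazurin/diaphorase fluorescence readout of residual NADH.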
# PKM2 activator = qHTS Assay for Activators of Human Muscle isoform 2 Pyruvate Kinase; Pyruvate kinase PKM (Homo sapiens), P14618; purified PKM2, Kinase-Glo ATP luminescence, activation; response scale: 0% is enzyme alone, no compound; Potency, µM (top dose mostly 57.5 µM), hits mostly activators; 0.34% of 260,000 active; note: nearly all actives have a fitted effect of over 55% in size
#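 ATP formation by purified human PK-M2, quantified via coupled luciferase luminescence after 1 h at room temperature with 0.1 mM ADP and 0.5 mM PEP final.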
# Resorufin autofl = qHTS for Inhibitors of mutant isocitrate dehydrogenase 1 (IDH1): Cherrypicks Autofluorescence Interference; shares compounds with IDH1 R132H inh; Resorufin detection reagent fluorescence interference, cell-free; inhibition of signal, % at 51.2 µM; 750 tested, under 10 active; AID 623980, 2012
# WT IDH1 inh = qHTS for Inhibitors of mutant isocitrate dehydrogenase 1 (IDH1): Cherrypicks in WT IDH1 | shares compounds with IDH1 R132H inh | WT IDH1 enzyme, NADPH diaphorase/resazurin fluorescence | Potency, µM (highest dose often 115 µM), actives largely listed as inhibitors | 9% of 750 active | AID 623995, 2012; note: nearly all actives have a fitted effect of over 55% in size
# Target sequence (O75874 whole entry, looked up): as the sequence (O75874 whole entry R132H, stated change not applied) above, with H132R counted along it
# mIDH1 confirm = qHTS for Inhibitors of mutant isocitrate dehydrogenase 1 (IDH1): Confirmation of Cherrypicks | shares compounds with IDH1 R132H inh | IDH1 R132H enzyme, NADPH diaphorase/resazurin fluorescence | Potency, µM (doses to about 76.6 µM), most hits filed as inhibitors | 83% of 750 active | AID 624002, 2012; note: nearly all actives have a fitted effect of over 50% in size
# Hits are given with their value; 0 = inactive; ? = inconclusive; - = not tested or not shown; [ ] = another dose, or the depositor's remark. Unless noted, calls come from the whole dose curve; as a rule, active = well fitted curve in the direction sought with a large enough effect; inconclusive = small, poorly fitted or top-dose-only effect, or another doubt; inactive = no such curve, though single readings can be large; an effect the other way counts as inactive or inconclusive.
SMILES,GLS inhibitor,TrxR1 substrate,TrxR1 inh,IDH1 R132H inh,LDHA inh,PKM2 activator,Resorufin autofl,WT IDH1 inh,mIDH1 confirm
Cc1ccc([C@@H]2C3COCC=C3C(C#N)=C(N)C2(C#N)C#N)o1 (stereo not given in full),0,0,7.9µM,?,0,0,0,0,?
CC(O)CNCCCOc1ccc(C(C)(C)c2ccccc2)cc1 (stereo not given),-,-,-,-,0,-,-,-,-
N#CCCCN1C(=O)C(O)(CC(=O)c2ccc3c(c2)OCCO3)c2ccccc21 (stereo not given),0,0,0,0,0,0,-,-,-
CC1=C(C(=O)OCC(F)(F)C(F)(F)F)C(c2ccc3c(c2)OCO3)NC(=O)N1 (stereo not given),-,-,-,-,0,-,-,-,-
CC(=O)CS(=O)(=O)c1ccc(Oc2ccc(S(=O)(=O)CC(C)=O)cc2)cc1,0,0,0,0,0,0,-,-,-
COc1cc(OC)c(NS(=O)(=O)c2cc(C(=O)N3CCCCCC3)ccc2C)cc1Cl,-,-,-,-,0,-,-,-,-
COc1cc(C=O)cc(Br)c1OCc1cccc(C)c1,-,-,-,-,0,-,-,-,-
COc1cc2c(cc1OC)C(C)N(C(=O)c1cccs1)CC2 (stereo not given),0,0,0,0,0,0,-,-,-
O=C1/C(=C/c2ccco2)CCC1C1CCCC1 (stereo not given),0,0,0,0,0,0,-,-,-
Cc1cccc(N2C(=O)CCSC23C(=O)N(Cc2ccc(F)cc2)c2ccccc23)c1 (stereo not given),0,0,0,?,0,-,0,0,20µM
Cc1ccc(C)c(NC(=O)CS(=O)(=O)c2c[nH]c3ccccc23)c1,0,0,0,0,0,0,-,-,-
CC(C)(C)c1ccc(C2NC(=O)c3n[nH]c(-c4cccs4)c32)cc1 (stereo not given),0,0,0,?,0,-,0,0,40µM
O=C1CCSC2(C(=O)N(Cc3ccc(F)cc3)c3ccccc32)N1c1cccc(F)c1 (stereo not given),0,0,0,28µM,0,-,0,0,?
CCOC(=O)c1cnc(SCC(=O)Nc2ccc(C)c(Cl)c2)nc1N,-,-,-,-,0,-,-,-,-
O=P(NC1CCCCC1)(c1ccccc1)c1ccccc1,0,0[2.29 µM],0,0,0,-,-,-,-
Cc1ccc(S(=O)(=O)Oc2ccc3c(c2)O/C(=C\c2cccnc2)C3=O)cc1,0,0,0,?,0,0,0,0,25µM
Cc1ccc(C2C3CSCC=C3C(C#N)=C(N)C2(C#N)C#N)cc1 (stereo not given),0,0,?,?,0,0,0,0,40µM
O=C(Cc1c[nH]c2ccccc12)N1CCN(S(=O)(=O)c2cccc(F)c2)CC1,-,-,-,-,0,-,-,-,-
CC(C)OC(=O)CSc1nc(N2CCOCC2)c2c(c1C#N)CC(C)(C)OC2,0,0,0,?,0,-,0,0,35µM
Cc1ccc(N(Cc2cccs2)C(=O)c2cccs2)cc1,-,-,-,-,0,-,-,-,-
